Experiment in all cases: NCI-60 one-dose screen, 48 h (100 = growth as untreated, 0 = no growth, -100 = all killed)
Holding throughout (conditions): 10 µM unless noted

Assay [1] relates to SK-MEL-2 melanoma.
In assay [2] the test system is EKVX NSCLC.
The test system of assay [3] is SN12C renal.
Assay [4] has as its system UO-31 renal.
Assay [5] has as its system TK-10 renal.
Assay [6] concerns ACHN renal.
For assay [7], the system named is CAKI-1 renal.
The test system of assay [8] is A498 renal.
For assay [9], the system named is CCRF-CEM leukemia.
For assay [10], the system named is MOLT-4 leukemia.

About 83,000 compounds went through this panel and 20% of them were active in at least one assay; those are over-represented in the sample as a whole.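 A percent growth of 40 corresponds to 60% growth inhibition; 0 means no net growth; -100 means all cells died. Active threshold: below 10.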 Unmarked numbers belong to inactive results. Active and inactive are the calls of the source.

On to `Cc1[nH]c(C(=O)Nc2ccccc2OCc2cccc(C(=O)NC3CCCNC3)c2)c(Cl)c1Cl` (stereo not given), for which the growth is 102% in assay [1]; -80.4% (active) in [2]; -72.9% (active) in [3]; -13% (active) in assay [4]; -75% (active) in [5]; -86.8% (active) in [6]. Also, the growth is -91.3% (active) in assay [7], 66.2% in assay [8], 2.33% (active) in assay [9] and -25.3% (active) in [10].
Regarding `O=C(CSc1nnc(-c2cccs2)n1-c1ccccc1)Nc1ccccc1`, the growth in assay [1] was 108%; in assay [2], 76.7%; in [3], 83.5%; in assay [4], 64.4%; in assay [5] it was 105%; in assay [6], 59.6%. Also, the growth in assay [7] is 63.6%; in [8], 84.9%; in [9] it was 93.7%; in [10] it was 93.6%.
As to `O=C1Nc2ccc(F)cc2/C1=C\C(=O)c1ccc(NS(=O)(=O)c2ccccc2)cc1`, the growth was 115% in [1]; 82.8% in assay [2]; 87.2% in assay [3]; 70% in assay [4]; 130% in assay [5]; 74.6% in assay [6]. The growth is 72.9% in [7], 115% in [8], 8.68% (active) in [9] and 40.7% in assay [10].
Take `O=C(COc1ccc(/C=C2\C(=O)Nc3ccc(F)cc32)cc1)Nc1ccccc1`: the growth in [1] is 122%; in [2], 95.8%; in assay [3] it was 102%; in assay [4], 85.4%; in assay [5] it was 118%; in assay [6] it was 93.7%. In addition, the growth was 82.4% in assay [7], 99% in [8], 96.9% in assay [9] and 99.2% in assay [10].
Consider `CCCCCCNC(=O)Oc1ccc(/C(=C(/C)c2ccc(Cl)cc2)c2ccc(OCCN3CCCCCC3)cc2)cc1`, for which the growth was 108% in assay [1]; 76.8% in [2]; 70% in assay [3]; 51.8% in assay [4]; 95.8% in assay [5]; 87.3% in assay [6]. Moreover, the growth in assay [7] was 64.9%; in assay [8], 74.5%; in assay [9], 46.2%; in assay [10], 33.3%.
For `CN1CCN(Cc2ccc(NC(=O)c3cncc(C#Cc4cnc5ccc(OCCCS(C)(=O)=O)nn45)c3)cc2C(F)(F)F)CC1`, the growth in [1] is -82% (active); in assay [2], -10.7% (active); in assay [3] it was -15.8% (active); in [4], -12.9% (active); in assay [5] it was -6.6% (active); in assay [6], -16.1% (active). The growth in assay [7] was -14% (active); in assay [8] it was -90.9% (active); in assay [9] it was 6.43% (active); in assay [10], 2.88% (active).
In the case of `CN1CCN(c2ccc(Nc3nc(NCCCNS(=O)(=O)c4ccc(C(F)(F)F)cc4)c4sccc4n3)cc2)CC1`, the growth in assay [1] is -91% (active); in assay [2], 0.826% (active); in assay [3] it was -60.2% (active); in assay [4], -85% (active); in [5] it was -34.4% (active); in [6] it was -74.3% (active). The growth in assay [7] is -76.9% (active); in assay [8], -87% (active); in assay [9], 6.25% (active); in assay [10], 0.188% (active).
For the compound `CC(Nc1c(C#N)cnc2ccc(-c3cncc(-c4n[nH]c(=O)o4)c3)cc12)c1ccccc1` (stereo not given), the growth in [1] was -34% (active); in assay [2], -12% (active); in assay [3], 11%; in assay [4], 1.27% (active); in [5], -23.8% (active); in [6] it was 9.24% (active). The growth was 4.01% (active) in assay [7], -6.1% (active) in [8], 19.6% in assay [9] and 8.04% (active) in assay [10].
Turning to `Clc1cccc(/C=N/Nc2nc(N/N=C/c3cccc(Cl)c3)nc(N3CCOCC3)n2)c1`, the growth in assay [1] is -1.89% (active); in assay [2], 72.2%; in assay [3], 59.9%; in assay [4], 26.8%; in assay [5], 100%; in [6], 25.8%. In addition, the growth was 37.6% in assay [7], 4.3% (active) in assay [8], 24.8% in assay [9] and 6.04% (active) in [10].
With `Cc1ccc(/C(N)=N/C(N)=N/c2nc3ccccc3s2)cc1`, the growth is 114% in [1]; 67.7% in assay [2]; 60.2% in assay [3]; 87% in assay [4]; 136% in assay [5]; 66.8% in assay [6]. The growth is 76.8% in assay [7], 121% in assay [8], 78.9% in [9] and 75.9% in assay [10].
In the case of `Cc1ccc(C(=O)Nc2ccc(CNCCN3CCOCC3)c(C(F)(F)F)c2)cc1C#Cc1cnc2cccnn12`, the growth in [1] is -7.32% (active); in assay [2], 41.2%; in assay [3], 26.5%; in [4], 19%; in assay [5], 51.4%; in [6], 22.8%. Besides, the growth in assay [7] was 17.2%; in [8] it was -1.13% (active); in [9] it was 10.1%; in assay [10], 4.38% (active).
As for `C#CCN(C)CCCOc1ccc(NC(=O)CCCCCCC(=O)NO)cc1Cl`, the growth in assay [1] is 32.7%; in assay [2], 51.5%; in [3] it was 41.2%; in [4] it was 26.3%; in assay [5] it was 1.34% (active); in assay [6], 20.3%. Further, the growth in assay [7] is 17.9%; in assay [8], -12.1% (active); in [9], 15.5%; in [10], 16.9%.
As to `Cc1nc(/N=C(N)/N=C(\N)c2cccc(Br)c2)sc1C`, the growth in [1] was 64%; in [2], 60.2%; in assay [3], 47.3%; in assay [4], 52.5%; in assay [5] it was 83.3%; in assay [6] it was 49.9%. Besides, the growth was 48.6% in assay [7], 43.5% in [8], 34% in [9] and 39.7% in [10].
Regarding `CN1CCN(c2ccc(Nc3nc(NCCNC(=O)c4ccccc4)c4sccc4n3)cc2)CC1`, the growth was 96.6% in assay [1]; 97.3% in assay [2]; 74% in [3]; 66% in assay [4]; 137% in assay [5]; 54.6% in [6]. The growth was 48.3% in assay [7], 130% in [8], 27.9% in [9] and 13.9% in [10].
With `CCCc1[nH]c(-c2cc(N)ccc2Cl)c2c1C(=O)CCCC2`, the growth in assay [1] is 95.5%; in assay [2], 90.3%; in assay [3] it was 92.1%; in assay [4], 78.3%; in assay [5] it was 107%; in [6], 107%. For the same compound, the growth was 76.3% in assay [7], 108% in [8], 96.2% in assay [9] and 88.6% in assay [10].
On to `CN1CCN(c2ccc(Nc3nc(NCCCNS(=O)(=O)c4cccc5ccccc45)c4sccc4n3)cc2)CC1`, for which the growth was -81.7% (active) in assay [1]; 36.1% in assay [2]; -3.36% (active) in assay [3]; -51.1% (active) in [4]; -40.6% (active) in assay [5]; -23.8% (active) in assay [6]. Also, the growth was -52.7% (active) in assay [7], -70.5% (active) in [8], 7.22% (active) in assay [9] and -3.37% (active) in assay [10].
As for `COc1ccc(/C=N/NC(=O)c2c(N)nn(C)c2Nc2ccccc2)cc1`, the growth is 7.07% (active) in assay [1]; 69.7% in assay [2]; 57.6% in assay [3]; 51.2% in assay [4]; 89.2% in assay [5]; 50% in assay [6]. The growth in [7] was 39.8%; in assay [8] it was 33.1%; in assay [9], 38.5%; in assay [10], 49.4%.
For the compound `Cc1ccc(C(=O)CSc2nc3ccccc3c(=O)n2C)cc1`, the growth in assay [1] was 95.7%; in [2], 71.5%; in [3], 94.2%; in assay [4] it was 56.6%; in [5] it was 134%; in [6] it was 83.7%. In addition, the growth was 72.7% in [7], 99.8% in assay [8], 83.6% in assay [9] and 88% in assay [10].
In the case of `C/C(CC1(O)C(=O)Nc2ccccc21)=N\O` (stereo not given), the growth is 102% in [1]; 87.9% in [2]; 98% in assay [3]; 84.9% in assay [4]; 104% in assay [5]; 92.5% in [6]. Besides, the growth was 83.5% in [7], 70.6% in assay [8], 99.7% in assay [9] and 95.4% in [10].
For `Cc1ccc(-c2cc3nc(C(Cl)Cl)nc(-c4ccc(S(=O)(=O)N(C)C)cc4)n3n2)cc1`, the growth is 113% in [1]; 103% in [2]; 50.7% in assay [3]; 92.1% in assay [4]; 107% in assay [5]; 83.2% in [6]. Moreover, the growth was 82.2% in [7], 101% in assay [8], 69.3% in assay [9] and 75.6% in assay [10].
In the case of `COC(=O)c1ccc(NC2=C(Cl)C(=O)c3nc(C)ccc3C2=O)cc1`, the growth is 88.3% in assay [1]; 76.6% in assay [2]; 77% in assay [3]; 61.7% in assay [4]; 152% in assay [5]; 35.1% in assay [6]. The growth in assay [7] was 80.2%; in assay [8], 77.9%; in [9], 16.1%; in [10], 19.8%.

These data come from PubChem BioAssay (NCI).
